Read-out in experiment [1]: TIMP metallopeptidase inhibitor 2 (TIMP2), TIMP2 (gene 7077)
As to the kind of experiment: BSK_hDFCGF_TIMP2: BioMAP Diversity Plus: hDFCGF Assay for TIMP metallopeptidase inhibitor 2 (TIMP2) Biomarker Activity (AID 2284289). Conditions: primary human foreskin fibroblasts. An outline of the steps:
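Primary human foreskin fibroblasts in the hDFCGF system, dosed for 24 h; TIMP-2 level measured by ELISA, fitted in the positive direction against DMSO; cytotoxicity checked in parallel by sulforhodamine B total protein staining.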

Read-out in experiment [2]: Thrombomodulin, THBD (gene 7056)
As to the kind of experiment: BSK_LPS_Thrombomodulin: BioMAP Diversity Plus: LPS Assay for Thrombomodulin Biomarker Activity (AID 2284296). Conditions: primary human HUVEC with PBMC. An outline of the steps:
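Human umbilical vein endothelial cells co-cultured with PBMC and stimulated with LPS; cell-surface thrombomodulin measured by ELISA 24 hours after compound. Gain or loss versus DMSO; cytotoxicity checked by SRB staining in parallel cultures.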

Read-out in the next experiment: CD69, CD69 (gene 969)
Description: BSK_LPS_CD69: BioMAP Diversity Plus: LPS Assay for CD69 Biomarker Activity (AID 2284303). The conditions noted are these: primary human HUVEC with PBMC. An outline of the steps: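 Human umbilical vein endothelial cells co-cultured with PBMC under LPS stimulation, chemical exposure 24 h; cell-surface CD69 measured by ELISA and fitted in the positive direction versus DMSO.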

Experiment [3] is described as follows: IUF_NPC2c_oligodendrocyte_migration_120hr: Leibniz Research Institute for Environmental Medicine (IUF) 120-hour Neural Progenitor Cell Migration Assay for Oligodendrocyte Migration (NPC2c) (AID 2284297).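 Also: O4-positive oligodendrocyte migration distance divided by radial glia migration distance.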 An outline of the steps:
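Primary hNPC spheres migrating on extracellular matrix, exposed five days to a 7-point dilution series with solvent control. Oligodendrocyte migration was scored by high-content imaging of O4 immunostaining and expressed relative to radial glia distance.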

Experiment [4] is described as follows: IUF_NPC2a_radial_glia_migration_120hr: Leibniz Research Institute for Environmental Medicine (IUF) 120-hour Neural Progenitor Cell Migration Assay for Radial Glia Migration (NPC2a) (AID 2284298). In outline: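 In this multiplexed test, fetal hNPC spheres migrate radially on poly-D-lysine/laminin in N2 medium (37C, 5% CO2, pH 7.2-7.6) under continuous compound exposure over five days. Migration is scored at 120 h from automated Hoechst nuclear imaging.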

Experiment [5] in a line: IUF_NPC2a_radial_glia_migration_72hr: Leibniz Research Institute for Environmental Medicine (IUF) 72-hour Neural Progenitor Cell Migration Assay for Radial Glia Migration (NPC2a) (AID 2284299). In outline:
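Human fetal neural progenitor spheres (0.3 mm) plated on poly-D-lysine/laminin in N2 differentiation medium and exposed from day 0 at 7 concentrations; radial glia migration distance from sphere edge measured at 72 h on brightfield images, mean of four directions, vs DMSO.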

Experiment [6] in a line: IUF_NPC2b_neuronal_migration_120hr: Leibniz Research Institute for Environmental Medicine (IUF) 120-hour Neural Progenitor Cell Migration Assay for Neuron Migration (NPC2b) (AID 2284300). In outline: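 Neurons identified by TUBB3 immunostaining and Hoechst nuclei; migration distance measured automatically on fixed wells at 120 h, normalized to glia migration. Exposure spanned five days of differentiation in N2 medium, seven test concentrations.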

The nature of experiment [7]: IUF_NPC3_neuronal_differentiation_120hr: Leibniz Research Institute for Environmental Medicine (IUF) 120-hour Neuronal Differentiation Assay (NPC3) (AID 2284301). In outline: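 Single 0.3 mm neurospheres from human fetal cortex were plated in differentiation medium containing test compound. Medium was half-replaced on day 3. After 120 h cells were fixed, immunostained and imaged, and neuronal fraction was scored against DMSO control.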

The nature of experiment [8]: IUF_NPC5_oligodendrocyte_differentiation_120hr: Leibniz Research Institute for Environmental Medicine (IUF) 120-hour Oligodendrocyte Differentiation Assay (NPC5) (AID 2284304; active = hit-call score of the fitted dose curve at least 0.9, where 1 is the maximum;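 also: primary human fetal neural progenitor spheres plated to migrate and differentiate; share of O4-positive cells among Hoechst nuclei found by CNN image analysis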). An outline of the steps:
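Human primary NPC neurospheres migrating and differentiating on laminin for 120 h under continuous compound exposure (serial dilution, solvent control). Endpoint: percent O4+ oligodendrocytes among Hoechst nuclei, detected by CNN image analysis, with DMSO as negative control.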

The nature of experiment [9]: IUF_NPC4_neurite_length_120hr: Leibniz Research Institute for Environmental Medicine (IUF) 120-hour Neuronal Morphology Assay for Neurite Length (NPC4) (AID 2284302). An outline of the steps: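 Read-out is mean neurite length in µm of TUBB3-positive neurons, skeletonized from high-content fluorescence images after 120 h. Single 0.3 mm primary human neural progenitor spheres differentiated on poly-D-lysine/laminin under continuous compound exposure; DMSO was baseline.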

Where “and” joins values, the source holds several entries; their conditions need not be identical. Identical values can stand only once. Results filed as inconclusive are left out. Where a structure was tested more than once in an assay, its records may differ in their call. Calls of active or inactive are those of the source. The calls were made as follows, unless noted: active = hit-call score of the fitted dose curve at least 0.9, where 1 is the maximum; inactive = score below 0.9.

Turning to `O=CN1CCOCC1`, the outcome was “inactive” in experiment [1]; “inactive” in experiment [2]; “inactive” with CD69, CD69 (gene 969).

As for `COCCOCCOCCO`, the outcome in experiment [3], in [4], in [5], in experiment [6], in experiment [7] and in experiment [8] was inactive.

For `Oc1c(Cl)cc(Cl)c(Cl)c1Cc1c(O)c(Cl)cc(Cl)c1Cl`, the AC50 in experiment [3] is 124 nM (active); in experiment [4] it was 272 nM (active); in experiment [5], 380 nM (active); in [6], 566 nM (active); in experiment [7], 472 nM (active); in [9] it was 168 nM (active). Also, in experiment [8], the AC50 was 75.1 nM (active).

For the molecule `CCCCCCC(CO)CCCC` (stereo not drawn), the AC50 in [1] is 30.6 µM (active) and 37.3 µM (active). Also, the outcome in [2] was “inactive”; with CD69, CD69 (gene 969), “inactive”.

For the molecule `C=CC(C)(O)CCC=C(C)C` (stereo not drawn), the outcome was “inactive” in [1]; “inactive” in experiment [2]; “inactive” in the experiment with CD69, CD69 (gene 969).

For `CN(C)CCOC(C)(c1ccccc1)c1ccccn1` (stereo not drawn), the call in [3], in experiment [4], in [5], in experiment [6], in [7] and in [9] was inactive.

Consider `COCCc1ccc(OCC(O)CNC(C)C)cc1` (stereo not drawn), for which the molecule was called inactive in experiment [3], in experiment [4], in experiment [5], in experiment [6], in experiment [7] and in experiment [9]. The outcome in experiment [8] was inactive.

With `CCOC(=O)C(C#N)=C(c1ccccc1)c1ccccc1`, the outcome in [1] was “inactive”; in experiment [2] it was “inactive”; with CD69, CD69 (gene 969), “inactive”. Moreover, the AC50 with CD69, CD69 (gene 969) was 27900 nM (active).

Regarding `O=C(Nc1ccc2c(O)c(N=Nc3ccc(N=Nc4ccc(S(=O)(=O)O)cc4)cc3)c(S(=O)(=O)O)cc2c1)c1ccccc1`, the outcome in [1] was “inactive”; in experiment [2], “inactive”; with CD69, CD69 (gene 969), “inactive”.

As for `CC(CN=Cc1ccccc1O)N=Cc1ccccc1O` (stereo not drawn), the outcome in experiment [1] is “inactive”; in experiment [2] it was “inactive”; with CD69, CD69 (gene 969), “inactive”.

As for `CC1(C)CCC[C@]2(C)[C@H]3CCO[C@]3(C)CC[C@@H]12`, the AC50 in experiment [1] was 36.4 µM (active) and 37.9 µM (active). Further, the outcome in [2] is “inactive”; with CD69, CD69 (gene 969), “inactive”.

Source of the values: PubChem BioAssay (EPA / NIEHS).
